# Hits are enriched below; roughly 6.7% of the tested compounds scored in any of these assays.
# C diff growth – C. difficile growth inhibitors, primary screen, HTS. growth activity, negative = inhibition, % at 16 µg/mL (by protocol). 0.25% of 86,000 active. AID 1259249, 2017. Clostridium difficile clinical isolate growth, OD600, 24 h; active compounds read low;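 active = mean growth activity at or below -80% and every replicate also at or below -80%; inconclusive = mean at or below -80% but some replicate above -80%; inactive = mean growth activity above -80%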;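 note: 0% = DMSO wells and -100% = levofloxacin 16 µg/mL wells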
# T cruzi growth-1 – T. cruzi intracellular proliferation inhibitors, primary screen, cell-based, beta-gal Tulahuen parasites, NIH3T3 host, luminescence. T. cruzi beta-gal in NIH3T3, GalScreen luminescence, 90 h. inhibition, % at 8.34 µM. 5.9% of 77,000 active. AID 624255, 2012;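 active = mean inhibition above about 93%, with at least 55% of replicates each passing it, limit read from the data, passing the limit was not always enough; inconclusive = only one of those two conditions holds; inactive = neither condition holds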
# Pf Dd2 inh – P. falciparum Dd2 growth inhibitors, primary screen, SYBR Green fluorescence, single dose replicates | 72 h; active compounds read low | 2.3% of 94,000 active | activity change, % at 10 µM | AID 1159554, 2015; in the data active = activity change below about -80%; inconclusive = no clear call, values can overlap the other calls
# T cruzi growth-2 – T. cruzi intracellular proliferation inhibitors, confirmation, cell-based, NIH3T3 host, beta-gal parasite, luminescence, cherry-pick; 72% of 5,600 active; inhibition, % at 8.35 µM; shares compounds with T cruzi growth-1; T. cruzi beta-gal in NIH3T3, GalScreen luminescence, 90 h;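 active = mean replicate inhibition above about 95% and at least 55% of replicates individually reaching it, limit read from the data; inconclusive = only one of the two criteria is met; inactive = neither criterion is met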
# T cruzi growth-3 – inhibitors of intracellular T. cruzi replication, confirmation, NIH3T3 host cells, beta-gal parasites, cherry-pick, set 2. shares compounds with T cruzi growth-1. T. cruzi beta-gal in NIH3T3, GalScreen luminescence, 90 h. inhibition, % at 2.09 µM. 21% of 5,600 active;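 active = mean inhibition above about 95%, with at least 55% of replicates also reaching it, limit read from the data; inconclusive = meets just one of the two conditions; inactive = meets neither condition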;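 note: plate controls were neutral control median for no effect and positive control median for full effect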
# 3T3 cytotox – cytotoxicity in mouse NIH/3T3 fibroblasts, confirmation, cytotoxicity control for T. cruzi proliferation inhibitor project, cell-based, cherry-pick, single point | NIH/3T3 viability, CellTiter-Glo ATP luminescence, 90 h | shares compounds with T cruzi growth-1 | cytotoxicity (signal decrease), % at 8.35 µM | 14% of 5,600 active | AID 651742, 2012;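 active = mean signal decrease across replicates above about 35% based on untreated-well scatter, with enough replicates individually passing, limit read from the data; inconclusive = no rule stated though some were filed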;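 note: 0% = median of neutral control wells and 100% = median of positive control wells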
# 3T3 cytotox 2 – NIH/3T3 fibroblast cytotoxicity, confirmation, cytotoxicity control, cell-based, cherry-pick, single point, set 2 | shares compounds with T cruzi growth-1 | NIH/3T3 viability, CellTiter-Glo ATP luminescence, 90 h | inhibition, % at 24.9 µM | 56% of 5,600 active;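 active = mean loss of cell viability signal at or above a set limit, and enough replicates individually reaching it; inconclusive = meets only the mean limit or only the replicate share; inactive = meets neither condition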;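 note: 0% = median of neutral control wells and 100% = median of positive control wells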
# The depositor's hits bear a star; ? = inconclusive; . = no result given.
SMILES,C diff growth,T cruzi growth-1,Pf Dd2 inh,T cruzi growth-2,T cruzi growth-3,3T3 cytotox,3T3 cytotox 2
COC(=O)C[C@H]1C[C@H]2c3cc(NC(=O)c4cccnc4)ccc3O[C@H]2[C@@H](CO)O1,-1,-52,12,.,.,.,.
CNC(=O)C[C@H]1CC[C@@H]2[C@@H](COc3ccc(NC(=O)Nc4cccc(C)c4)cc3C(=O)N2C)O1,-3,61,-3,.,.,.,.
N#C[C@@H]1[C@@H](c2ccc(C#Cc3cccnc3)cc2)[C@@H](CO)N1C(=O)NC1CCCC1,-16,.,5,.,.,.,.
COc1ccc(C#Cc2ccc3c(c2)[C@@H]2[C@@H](CCN2C(=O)c2cccc(F)c2)[C@@H](CO)N3)cc1,-1,102*,-59,108*,84,-2,26*
CC(=O)NC[C@H]1[C@@H](c2ccc(-c3cccnc3)cc2)[C@@H](CO)N1C(=O)C1CC1,-7,24,20,.,.,.,.
COc1ccc2c3c(n(C)c2c1)[C@H](CO)N(C(=O)C1CCCC1)CC31CCN(CC2CCCC2)CC1,6,.,-76,.,.,.,.
CCC(=O)N1CCC2(CC1)CN(Cc1cc(F)ccc1F)[C@H](CO)c1c2c2ccc(OC)cc2n1C,60,.,-60,.,.,.,.
C[C@H](CO)N1C[C@H](C)[C@H](CN(C)C(=O)CN(C)C)Oc2ncc(-c3ccc(F)cc3)cc2C1=O,-2,-38,16,.,.,.,.
COc1ccc(S(=O)(=O)Nc2ccc3c(c2)C(=O)N([C@H](C)CO)C[C@H](C)[C@H](CN(C)S(=O)(=O)c2ccc(OC)cc2)OCCCC[C@H](C)O3)cc1,-3,100*,-58,109*,64,2,9
CCCC#Cc1ccc2c(c1)O[C@@H](CN(C)Cc1cncnc1)[C@@H](C)CN([C@H](C)CO)S2(=O)=O,8,50,-13,.,.,.,.
C[C@@H]1CN([C@@H](C)CO)S(=O)(=O)c2ccc(-c3cncnc3)cc2O[C@H]1CN(C)C(=O)C1CC1,1,29,17,.,.,.,.
CN1CCN(C(=O)C[C@@H]2CC[C@@H]3[C@H](COC[C@H](O)CN3C(=O)Nc3cc(Cl)cc(Cl)c3)O2)CC1,.,-14,4,.,.,.,.
C[C@H](CO)N1C[C@H](C)[C@H](CN(C)Cc2ccc3c(c2)OCO3)OCCCC[C@H](C)Oc2ccc(NC(=O)NC3CCCCC3)cc2C1=O,7,.,.,.,.,.,.
COc1ccc(CN2CC3(CN(C(=O)Cc4ccncc4)C3)c3c([nH]c4cc(OC)ccc34)[C@@H]2CO)cc1,-1,.,-65,.,.,.,.
O=C(NCc1ccccc1)[C@@H]1[C@@H](CO)[C@@H]2Cn3c(cccc3=O)[C@H]1N2Cc1cccnc1,1,53,4,.,.,.,.
O=C(NCc1ccc(F)cc1)[C@H]1[C@H](CO)[C@H]2Cn3c(cccc3=O)[C@H]2N1CCC(F)(F)F,-6,78,.,.,.,.,.
COc1ccc2c3c(n(C)c2c1)[C@@H](CO)N(C(=O)C1CCC1)CC31CCN(Cc2cccc(F)c2)CC1,-3,.,-72,.,.,.,.
CN1c2ccc(C3=CCCCC3)cc2[C@H]2[C@H](CCN2C(=O)C2CCC2)[C@@H]1CO,-2,.,-41,.,.,.,.
C[C@@H]1CN([C@H](C)CO)C(=O)c2cc(NC(=O)Cc3ccccc3)ccc2O[C@@H](C)CCCCO[C@H]1CN(C)S(=O)(=O)c1ccc(F)cc1,.,83,-72,.,.,.,.
O=C(Nc1ccc(F)cc1)N1CCCCN2[C@@H](CO)[C@H](c3ccc(-c4ccccc4F)cc3)[C@@H]2C1,36,106*,-31,87,90,55*,104*
CN(C)CC(=O)N1CCCCN2[C@H](CO)[C@@H](c3ccc(-c4cncnc4)cc3)[C@H]2C1,-1,-18,23,.,.,.,.
C[C@H]1CN([C@@H](C)CO)S(=O)(=O)c2ccc(-c3ccncc3)cc2O[C@@H]1CN(C)Cc1ccccc1,-3,90,-59,.,.,.,.
COCC(=O)N1CCCCN2[C@H](CO)[C@@H](c3ccc(-c4ccc(C)cc4)cc3)[C@H]2C1,-7,-8,14,.,.,.,.
C/C=C/c1ccc([C@H]2[C@H]3CN(C(=O)Nc4ccc(OC)cc4)CCCCN3[C@H]2CO)cc1,0,42,-16,.,.,.,.
C[C@@H]1CN([C@H](C)CO)C(=O)c2cc(NS(=O)(=O)c3ccc(Cl)cc3)ccc2O[C@@H](C)CCCCO[C@@H]1CN(C)C(=O)CCC(F)(F)F,-10,99*,-36,82,52,16,71*
SMILES,C diff growth,T cruzi growth-1,Pf Dd2 inh,T cruzi growth-2,T cruzi growth-3,3T3 cytotox,3T3 cytotox 2
COCC(=O)Nc1ccc2c(c1)C(=O)N(C)[C@H]1CC[C@H](CC(=O)NCc3ccccc3F)O[C@@H]1CO2,2,.,50,.,.,.,.
CO[C@@H]1CN(C)C(=O)c2cc(NC(=O)C3CC3)ccc2OC[C@H](C)N(Cc2cc(F)ccc2F)C[C@H]1C,.,109*,-71,80,39,-2,-3
CCC(=O)N1CCCCN2[C@H](C1)[C@H](c1ccc(C#Cc3ccccc3F)cc1)[C@@H]2CO,-6,?,-19,74,29,40*,95*
C[C@@H]1CCCCO[C@H](CN(C)Cc2ccccc2)[C@@H](C)CN([C@H](C)CO)C(=O)c2cc(NC(=O)NC3CCCCC3)ccc2O1,-1,0,27,.,.,.,.
C[C@@H]1CN([C@H](C)CO)C(=O)Cc2cc(NC(=O)Nc3cccc4ccccc34)ccc2O[C@@H]1CN(C)Cc1ccc(Cl)c(Cl)c1,9,?,-10,108*,107*,44*,17
C[C@@H]1CN([C@@H](C)CO)S(=O)(=O)c2ccc(C#Cc3ccc(F)cc3)cc2O[C@@H]1CN(C)S(=O)(=O)c1ccc(F)cc1,13,114*,-44,106*,115*,26,43*
O=S(=O)(c1cccs1)N1CCCCN2[C@H](CO)[C@@H](c3ccc(Br)cc3)[C@H]2C1,-1,92,-11,.,.,.,.
CC(C)NC(=O)N1[C@H](C#N)[C@H](c2ccc(C#CC3CCCC3)cc2)[C@H]1CO,8,102*,-69,103*,101*,-9,4
C[C@H](CO)N1C[C@H](C)[C@@H](CN(C)C(=O)C2CCC2)Oc2cc(C#CCN(C)C)ccc2S1(=O)=O,0,106*,-9,99*,93,19,8
O=C1CN(Cc2ccc(F)cc2)C[C@@H]2[C@H](c3ccc(-c4ccccc4)cc3)[C@@H](CO)N12,-5,.,8,.,.,.,.
